# Source: PubChem BioAssay (Tox21)
# Unmarked numbers belong to inactive results. A call without a number means that no potency is given here. The source made the active and inactive calls. Calls come from the whole dose curve; as a rule, active = well fitted curve in the direction sought with a large enough effect in the repeat runs; inconclusive = weak or mixed curves; inactive = flat fitted curve, though single readings scatter.
# Experiment: qHTS assay to test for compound auto fluorescence at 460 nm (blue) in HepG2 cells (AID 720687)
# Details: autofluorescence 405/460 nm, 1 h; series mostly up to 91.3 µM
# From the text: U.S. Tox21 Program National Center for Advancing Translational Sciences [NCATS] NIH Chemical Genomics Center [NCGC] U.S. Environmental Protection Agency [EPA] National Institutes of Environmental Health Sciences [NIEHS] National Toxicology Program [NTP] U.S. Food and Drug Administration [FDA] Tox21 Assay Overview: Compound auto fluorescence often interferes with screening of the compound library against various biological targets and signaling pathways. Some of these compounds may have fluorophoric properties. Such properties may interfere with the assay outputs resulting in false positives and/or negatives. To decrease such complications and ensure the compound activities are relevant in terms of biological response, the Tox21 10K compound library was screened for auto fluorescence. From the fluorophores used as reporter signals in our screening assays, the auto fluorescence equivalencies of compounds against three fluorophores have been evaluated: Triamterene, Fluorescein and Rose Bengal sodium for blue, green and red fluorescence, respectively. The fluorescence intensities were measured using Excitation/Emission wavelengths at 405/460nm, 485/535nm and 540/590nm for blue, green and red labels, respectively. This assay includes the blue fluorescence data.
# Tox21 Assay Protocol Summary: 2,000 HepG2 cells in 5 uL of culture medium (MEM containing 10% FBS) per well were dispensed into black wall/clear bottom 1536-well plates using a Multidrop Combi Dispenser (ThermoFisher Scientific, Waltham, MA). The assay plates were incubated overnight at 37 C to allow cell attachment to the well bottom, followed by the transfer of 23 nL compound or DMSO vehicle by a pintool work station (Kalypsys , San Diego, CA). After the assay plates were incubated for 1 hr at 37 C and 5% CO2, fluorescence intensities in the assay plates were measured by an Envision (PerkinElmer, Shelton, CT) plate reader using three labels for measuring blue, green and red fluorescence at […] 460, 535 and 590 nm respectively.
SMILES,Potency,"fluorescence, % of fluorescent control"
O=C(/C=C/c1ccccc1)OCCc1ccccc1,inactive,
O=c1c(O)c(-c2ccc(O)cc2)oc2cc(O)cc(O)c12,inactive,
COC(=O)C1=C(C)NC(C)=C(C(=O)O[C@@H]2CCCN(Cc3ccccc3)C2)[C@@H]1c1cccc([N+](=O)[O-])c1,inactive,
Clc1cc(Cl)nc(Cl)n1,inactive,
CN1C(=O)OC(C)(C)C1=O,inactive,
C[C@H]1c2cccc(O)c2C(O)=C2C(=O)[C@]3(O)C(O)=C(C(N)=O)C(=O)[C@@H](N(C)C)[C@@H]3[C@@H](O)[C@@H]21,inactive,
CCC1NC(=O)c2cc(S(N)(=O)=O)c(Cl)cc2N1 (stereo not given),,-0.0496% [at 18.6 µM]
CC(C)Nc1cccnc1N1CCN(C(=O)c2cc3cc(NS(C)(=O)=O)ccc3[nH]2)CC1,inactive,
CCCCCCCC/C=C\CCCCCCCCCCCC(=O)O,inactive,
Cc1ccc2c(Br)cc(Br)c(O)c2n1,inactive,
CC(C)(c1ccccc1)c1ccccc1,inactive,
O=C1c2ccccc2C(=O)C1c1ccc(Br)cc1,inactive,
CC(CN(C)C)C(C)(O)Cc1ccc(Cl)cc1 (stereo not given),inactive,
O=C(OCC(O)CO)c1ccccc1Nc1ccnc2cc(Cl)ccc12 (stereo not given),,0.322% [at 18.6 µM]
CCOC(=O)OC(C)OC(=O)[C@@H]1N2C(=O)[C@@H](NC(=O)[C@H](N)c3ccccc3)[C@H]2SC1(C)C (stereo not given in full),,0.278% [at 18.6 µM]
CO/N=C(/C(=O)N[C@@H]1C(=O)N2C(C(=O)O)=C(COC(N)=O)CS[C@H]12)c1ccco1,inactive,
CCCCCCCC/C=C\CCCCCCCCO,inactive,
OCCN1CCN(CCCN2c3ccccc3Sc3ccc(Cl)cc32)CC1,,0.0774% [at 18.6 µM]
O=C(O)CCC(=O)C(=O)O,inactive,
CCc1ccccc1,inactive,

SMILES,Potency,"fluorescence, % of fluorescent control"
C=C1C[C@@]23CC[C@H]4[C@@](C)(CCC[C@@]4(C)C(=O)O[C@@H]4O[C@H](CO)[C@@H](O)[C@H](O)[C@H]4O)[C@@H]2CC[C@]1(O[C@@H]1O[C@H](CO)[C@@H](O)[C@H](O[C@@H]2O[C@H](CO)[C@@H](O)[C@H](O)[C@H]2O)[C@H]1O[C@@H]1O[C@H](CO)[C@@H](O)[C@H](O)[C@H]1O)C3,inactive,
CCC(=O)OC,inactive,
CCCCCCCCCCCCCCN(CCO)CCO,inactive,
C=C1CCC2CC1C2(C)C (stereo not given),inactive,
CCOC(=O)c1ccc(I)cc1,inactive,
O=[N+]([O-])c1ccc(Nc2ccc(Nc3ccccc3)c(S(=O)(=O)O)c2)c([N+](=O)[O-])c1,inactive,
CC(=O)OCC[N+](C)(C)C,inactive,
C=C(C)C(=O)OCCCCCCCCCCCCC,inactive,
COc1cc(C(=O)NCCCCCC(=O)O)cc(OC)c1OC,inactive,
O=c1cc(-c2ccccc2)oc2cc(O)cc(O)c12,inactive,
O=[N+]([O-])c1cc(C2CCCCC2)c(O)c([N+](=O)[O-])c1,inactive,
NC(=O)c1ccncc1,inactive,
C/C=C\C/C=C/CCCCCCCCOC(C)=O,inactive,
C[C@@H](CN(C)C)CN1c2ccccc2Sc2ccccc21,,-0.0799% [at 18.6 µM]
CCC(C)COC(=O)CC(C)C (stereo not given),inactive,
Cc1cc(O)ccc1O,inactive,
O=C1c2ccccc2C(=O)c2c(O)c(O)cc(O)c21,inactive,
C=C1c2cccc(O)c2C(O)=C2C(=O)[C@]3(O)C(O)=C(C(N)=O)C(=O)[C@@H](N(C)C)[C@@H]3[C@@H](O)[C@H]12,,1.19% [at 18.6 µM]
CC(=O)Nc1ccc(C)cc1C,inactive,
CC1CC(C)C(=O)C1=O (stereo not given),inactive,
